Holding throughout (test): NCI-60 one-dose screen, 48 h (100 = growth as untreated, 0 = no growth, -100 = all killed)
Holding throughout (settings): 10 µM unless noted

Assay [1] concerns HCT-15 colon.
Assay [2] deals with HT29 colon.
Assay [3] concerns SNB-75 CNS.
For assay [4], the system named is SNB-19 CNS.
The test system of assay [5] is PC-3 prostate.
The subject of assay [6] is SK-MEL-5 melanoma.
The subject of assay [7] is UACC-62 melanoma.
In assay [8] the test system is LOX IMVI melanoma.
Assay [9] has as its system SK-MEL-28 melanoma.
The test system of assay [10] is SK-MEL-2 melanoma.
Assay [11] relates to SN12C renal.
For assay [12], the system named is UO-31 renal.
For assay [13], the system named is TK-10 renal.
For assay [14], the system named is ACHN renal.
Assay [15] concerns CAKI-1 renal.
The subject of assay [16] is A498 renal.
Assay [17] concerns MOLT-4 leukemia.
The subject of assay [18] is CCRF-CEM leukemia.
For assay [19], the system named is U251 CNS.
Assay [20] deals with EKVX NSCLC.

SMILES strings stand for the structures. Compounds without any hit were thinned out: in the full panel of roughly 83,000, 20% have a hit.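 Testing used 96-well plates and a 48-hour single-concentration exposure. Example: -40 means 40% of the starting cells died.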 Values without a mark were called inactive. Active and inactive are the calls of the source. The calls were made as follows: active = growth percent below 10; inactive = the rest.

Data on nine compounds can be found in PubChem BioAssay (NCI).

Consider `O=C(O)CCN1CCN(c2cccc(Cl)c2)CC1`, for which the growth in [1] is 100%; in assay [2] it was 99.8%; in assay [3] it was 84%; in assay [4], 103%; in [5] it was 101%; in [6], 102%. For the same compound, the growth in [7] was 104%; in [8] it was 110%; in assay [9], 108%; in assay [10], 107%; in assay [11] it was 100%; in [12] it was 106%. For the same compound, the growth was 138% in [13]; 94.8% in assay [14]; 87.6% in assay [15]; 94.2% in assay [16]; 91.3% in assay [17].
As for `FC(F)(F)c1cc(CNc2ncc(Br)c(Cl)n2)cc(C(F)(F)F)c1`, the growth in assay [1] was 97.7%; in assay [2] it was 106%; in [3], 95.4%; in [4] it was 112%; in assay [5] it was 92.2%; in [6], 97.3%. The growth is 103% in [7]; 90.5% in [8]; 102% in [9]; 94% in assay [10]; 99.7% in assay [11]; 83.3% in assay [12]. Besides, the growth was 97.9% in [13]; 104% in assay [14]; 96.7% in assay [16]; 83.2% in [18]; 86% in [17].
In the case of `COc1nc2c(cc1S(=O)(=O)c1ccccc1)CCc1c-2cnn1-c1ccccc1Cl`, the growth was 51.5% in [1]; 36.9% in assay [2]; 50.9% in [3]; 64.5% in [4]; 35.9% in assay [5]; 68% in assay [6]. The growth in assay [7] is 60%; in assay [8], 78%; in assay [9] it was 85.2%; in assay [10], 92.2%; in [11], 59%; in [12], 40.2%. The growth was 42.2% in assay [13]; 62.5% in assay [14]; 49.9% in assay [15]; -1.8% (active) in assay [16]; 42.9% in assay [17].
In the case of `Cc1ccc2c(N/N=C\c3ccco3)cc(C)nc2n1`, the growth is 36.6% in [1]; 26.6% in assay [2]; 85.5% in assay [3]; 87.4% in assay [4]; 70.5% in assay [5]; 94.8% in assay [6]. Moreover, the growth in [7] is 51.1%; in [8], 46.5%; in [9], 80.5%; in [10] it was 114%; in assay [11], 77.2%; in assay [12], 35.1%. The growth in assay [13] is 93.8%; in [14] it was 39.5%; in assay [15], 66%; in [16] it was 50.3%; in [17], 37%.
On to `C=C(C)CCCC(C)CC#N` (stereo unspecified), for which the growth in assay [1] is 101%; in [2], 93.9%; in assay [3], 91.3%; in assay [4], 110%; in assay [5], 95.7%; in assay [6] it was 99.7%. Besides, the growth in [7] is 111%; in assay [8], 99.2%; in assay [9] it was 106%; in assay [10], 97.4%; in [11], 103%; in assay [12] it was 83.6%. Also, the growth in assay [13] was 99%; in [14], 103%; in assay [15] it was 98.5%; in assay [16], 103%; in assay [18], 96.1%; in assay [17], 101%.
Take `CN1CCc2cccc3c2C1Cc1ccc(O)c(O)c1-3` (stereo unspecified): the growth was 70.7% in assay [1]; 76.2% in [2]; 83.6% in assay [3]; 99.9% in assay [19]; 65.6% in [5]; 97.5% in assay [6]. The growth in assay [7] was 105%; in [8], 67.8%; in assay [9], 115%; in [10] it was 117%; in assay [20] it was 75.4%; in assay [11], 88.4%. The growth in [12] was 64.2%; in [13], 129%; in [14], 73%; in [15], 63.4%; in assay [16] it was 103%; in assay [18], 37.9%.
As to `COC(=O)[C@@]12CC[C@@H](C)[C@]3(C[C@@H](c4ccoc4)OC3=O)[C@H]1CC[C@@H]1O[C@@]12C`, the growth was 101% in assay [1]; 107% in assay [2]; 86% in assay [3]; 105% in assay [19]; 95.2% in assay [5]; 98.9% in assay [6]. For the same compound, the growth in [7] is 95.1%; in assay [8], 99.3%; in assay [9], 103%; in assay [10], 96.9%; in assay [20], 94.8%; in [12] it was 78.9%. Besides, the growth was 103% in assay [13]; 105% in [14]; 94.4% in assay [15]; 107% in assay [18]; 110% in assay [17].
For the compound `c1ccc(-c2n(Cc3ccc4ccccc4c3)c3ccccc3[n+]2Cc2ccc3ccccc3c2)cc1`, the growth was -31.9% (active) in assay [1]; -68.1% (active) in assay [2]; -43.9% (active) in [3]; -73.3% (active) in assay [19]; -30.5% (active) in assay [5]; -98.1% (active) in assay [6]. In addition, the growth in [7] was -82.9% (active); in assay [8], -97.3% (active); in assay [9], -43.7% (active); in [10], -36.1% (active); in assay [20] it was 3.45% (active); in assay [11] it was -79.4% (active). Moreover, the growth was -79.7% (active) in assay [12]; -4.48% (active) in assay [14]; -44.7% (active) in assay [15]; -40.6% (active) in assay [16]; 2.6% (active) in assay [18]; -21.8% (active) in [17].
As to `Cc1ccc(C2SCC(=O)N2NC(=O)c2[nH]c3ccc(F)cc3c2-c2ccccc2)cc1` (stereo unspecified), the growth in [1] was 89.8%; in assay [2] it was 74.4%; in assay [3] it was 71.4%; in [19], 81%; in assay [5], 59.9%; in assay [6] it was 89.6%. In addition, the growth was 78.1% in assay [7]; 91.2% in assay [8]; 97.5% in assay [9]; 84.4% in [20]; 75.1% in [12]; 108% in [13]. Moreover, the growth in [14] is 89.9%; in [15] it was 77.1%; in assay [16] it was 86.5%; in assay [18], 89.1%; in assay [17], 69.2%.
